From PubChem BioAssay (NCI) come the findings set out here.

This is part of a sample that, as a whole, favours compounds with a hit. Of some 83,000 tested, about 20% had one in any assay.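 The endpoint reported here, percent growth, reads 100 for growth as untreated, 0 for no net growth and -100 for all cells dead.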 The source made the active and inactive calls. The calls were made as follows: active = growth percent below 10; inactive = the rest.

The first assay deals with NCI-H322M lung. The assay is described as follows: NCI-60 one-dose screen, 48 h (100 = growth as untreated, 0 = no growth, -100 = all killed). As to conditions: 10 µM unless noted.
On to `N=C(N)c1ccc(-c2cc(Cl)cc(Cl)c2)cn1`, for which the growth is 94% (inactive).

For `COc1cc(-c2nn(-c3cccc(NC(=O)c4cccc(C(F)(F)F)c4)c3)cc2-c2ccncc2)ccc1Cl`, the growth is 58.1% (inactive).

`CN(C)c1oc(C2OC2c2ccccc2)nc1C#N` (stereo not drawn): the growth was 81.6% (inactive).

In the case of `O=C(NNC(=O)N1c2ccccc2C=Cc2ccccc21)c1ccccc1`, the growth is 107% (inactive).

As for `Cc1ccc(N2CCN(C(C)C(N)=O)CC2)cc1` (stereo not drawn), the growth was 116% (inactive).

In the case of `C=C(C)[C@@H]1C[C@H](O)Cc2cc(F)ccc2N1`, the growth is 102% (inactive).

Regarding `c1ccc(-c2nnc(-c3ccccn3)s2)nc1`, the growth is 117% (inactive).

For the compound `C=C1CCC2C(C)(CO)C(O)CCC2(C)C1C/C=C1/C(=O)OCC1Oc1ccccc1C` (stereo not drawn), the growth is 98.6% (inactive).

For the compound `Cc1ccc(S(=O)(=O)C2=C3C(=C(c4ccccc4)c4ccccc43)CN(S(=O)(=O)c3ccc(C)cc3)C2)cc1`, the growth is 93.8% (inactive).

Turning to `COc1cc(C(=O)/C=C/c2c(C)n([O-])c3ccc(C(F)(F)F)cc3[n+]2=O)cc(OC)c1OC`, the growth is 118% (inactive).

For `COc1ccc(C(=O)n2nc(/C=C/c3ccc(O)c(OC)c3)cc2/C=C/c2ccc(O)c(OC)c2)cc1`, the growth was 11.7% (inactive).

As for `COc1cc(/C=N\NC(=O)CN2CCN(c3cc4c(cc3F)c(=O)c(C(=O)N/N=C/c3cc(OC)c(OC)c(OC)c3)cn4C3CC3)CC2)cc(OC)c1OC`, the growth is 11.5% (inactive).

Consider `CCCCCCN1CSC(=S)N(CCCCCC)C1`, for which the growth was 115% (inactive).

With `Cc1csc(NC(c2ccc(Br)cc2)c2c(C)nc3ccccn23)n1` (stereo not drawn), the growth was 84.9% (inactive).

Regarding `Fc1ccc(Nc2nc(NCCNc3ccnc4cc(Cl)ccc34)nc(N3CCOCC3)n2)cc1`, the growth was 73.7% (inactive).

As for `Cc1ccc(-c2nc(C#N)c(S(=O)(=O)n3nc(-c4ccccc4)cc3N)o2)cc1`, the growth was 97.3% (inactive).

As for `CCOC(=O)c1ccc2c(c1)c1c(C)c3cccnc3c(C)c1n2C`, the growth was 56.9% (inactive).

As for `COc1ccc(-c2nc(SCCC(C)C)nc(Nc3ccc(F)c(Cl)c3)c2C#N)cc1`, the growth is 63.2% (inactive).

With `N[C@@H]1CCN(C(=O)c2cc3cc(Cl)c(F)c(F)c3[nH]2)C1`, the growth was 87.1% (inactive).

On to `CC(C)(C)c1[nH]nc2c1C(c1cc3ccccc3[nH]c1=O)Nc1cc(C(=O)Nc3ccc(Cl)cc3)ccc1N2` (stereo not drawn), for which the growth was 78.6% (inactive).

Regarding `Cc1ccc(S(=O)(=O)NCCNc2nccc(-c3c(-c4cccc(N)c4)nc4sccn34)n2)cc1`, the growth is 108% (inactive).

For the compound `CN(C)c1ncnc2c1ccn2C1OC(CO)C(O)C1O` (stereo not drawn), the growth was 3.23% (active).

On to `C/C(=C\c1ccc(OCC(=O)O)c(Cl)c1Cl)[N+](=O)[O-]`, for which the growth was 134% (inactive).

For the compound `COc1ccc(/C=C/c2c(C(C)=O)c(C)nc3ccccc23)cc1`, the growth was 99.3% (inactive).

For `COc1ccc(Nc2nn3c(C)cc(C)nc3c2C(=O)Nc2ccc(C)cc2)c(OC)c1`, the growth was 92.8% (inactive).

Turning to `Cc1[nH]c2ccc(F)cc2c1CCNC(=O)C1CCN(C(=O)c2ccccc2)C1` (stereo not drawn), the growth was 61.8% [25 µM] (inactive).

On to `N#Cc1c(Nc2ccccc2)nc2n(c1=O)-c1ccccc1Sc1ccccc1-2`, for which the growth was 90.7% (inactive).

For `C=C1CC2(OC1=O)C(=O)N(CCCN1C(=O)C3(CC(=C)C(=O)O3)c3ccccc31)c1ccccc12` (stereo not drawn), the growth is 86.1% (inactive).

With `C=C(C)[C@@H]1CC[C@]2(C(=O)O)CC[C@]3(C)[C@H](CC[C@@H]4[C@@]5(C)C[C@@H](CC#Cc6ccc(C(F)(F)F)cc6)[C@H](O)C(C)(C)[C@@H]5CC[C@]43C)[C@@H]12`, the growth is 35.2% (inactive).

As to `CCCCCCCCC(C)OC(=O)c1nn(C(C)=O)c2ccccc12` (stereo not drawn), the growth is 102% (inactive).

`Oc1ccc2cc(Br)ccc2c1-c1c(O)ccc2cc(Br)ccc12`: the growth is 57.1% (inactive).

Consider `COc1ccc(-c2cn(-c3cccc(C(=O)/C=C/c4cc(OC)c(OC)c(OC)c4)c3)c(=O)[nH]2)cc1OC`, for which the growth was 95.5% (inactive).

On to `N/C(=N\C(N)=N\c1nc2ccccc2s1)c1cccc(Br)c1`, for which the growth was 81% (inactive).

For the compound `c1cc2[nH]ncc2cc1-c1nc2ccc3[nH]ncc3c2c2c1CCC2`, the growth was 58% (inactive).

Take `O=C(Nc1ccc(Cl)c(Cl)c1)NS(=O)(=O)c1cnccc1Oc1ccc(F)cc1`: the growth is 89.2% (inactive).

As for `Cc1ccc(C(=O)NCCCNc2nccc(-n3ccc4cccnc43)n2)cc1`, the growth is 91.6% (inactive).

Turning to `CC(C)(C)n1cc(-c2ccnc(NCCCNS(=O)(=O)c3ccccc3)c2)c(-c2cccc(O)c2)n1`, the growth was 59.1% (inactive).

`COc1ccc(C(=O)c2cc(OC)c(OC)c(OC)c2OC)cc1O`: the growth was 55.4% (inactive).

Consider `C=C1C(=O)O[C@@H]2[C@@H]3O[C@@](C)(CC/C=C(\C)CCC[C@@H]2C)[C@H](O)C[C@@H]13`, for which the growth is 97.3% (inactive).

Another assay concerns HOP-62 NSCLC. The description is as above. As to conditions: 10 µM unless noted.
With `N=C(N)c1ccc(-c2cc(Cl)cc(Cl)c2)cn1`, the growth is 91.6% (inactive).

For `COc1cc(-c2nn(-c3cccc(NC(=O)c4cccc(C(F)(F)F)c4)c3)cc2-c2ccncc2)ccc1Cl`, the growth is 22.9% (inactive).

On to `CN(C)c1oc(C2OC2c2ccccc2)nc1C#N` (stereo not drawn), for which the growth was 75.6% (inactive).

`O=C(NNC(=O)N1c2ccccc2C=Cc2ccccc21)c1ccccc1`: the growth is 114% (inactive).

With `Cc1ccc(N2CCN(C(C)C(N)=O)CC2)cc1` (stereo not drawn), the growth is 109% (inactive).

Consider `C=C(C)[C@@H]1C[C@H](O)Cc2cc(F)ccc2N1`, for which the growth is 87.4% (inactive).

With `c1ccc(-c2nnc(-c3ccccn3)s2)nc1`, the growth was 80.4% (inactive).

`C=C1CCC2C(C)(CO)C(O)CCC2(C)C1C/C=C1/C(=O)OCC1Oc1ccccc1C` (stereo not drawn): the growth is 101% (inactive).

Consider `Cc1ccc(S(=O)(=O)C2=C3C(=C(c4ccccc4)c4ccccc43)CN(S(=O)(=O)c3ccc(C)cc3)C2)cc1`, for which the growth is 88.6% (inactive).

Regarding `COc1cc(C(=O)/C=C/c2c(C)n([O-])c3ccc(C(F)(F)F)cc3[n+]2=O)cc(OC)c1OC`, the growth was 118% (inactive).

Regarding `COc1ccc(C(=O)n2nc(/C=C/c3ccc(O)c(OC)c3)cc2/C=C/c2ccc(O)c(OC)c2)cc1`, the growth was 5.2% (active).

`COc1cc(/C=N\NC(=O)CN2CCN(c3cc4c(cc3F)c(=O)c(C(=O)N/N=C/c3cc(OC)c(OC)c(OC)c3)cn4C3CC3)CC2)cc(OC)c1OC`: the growth is -11.8% (active).

Consider `CCCCCCN1CSC(=S)N(CCCCCC)C1`, for which the growth is 104% (inactive).

In the case of `Cc1csc(NC(c2ccc(Br)cc2)c2c(C)nc3ccccn23)n1` (stereo not drawn), the growth is 92.8% (inactive).

With `Fc1ccc(Nc2nc(NCCNc3ccnc4cc(Cl)ccc34)nc(N3CCOCC3)n2)cc1`, the growth is 85% (inactive).

Take `Cc1ccc(-c2nc(C#N)c(S(=O)(=O)n3nc(-c4ccccc4)cc3N)o2)cc1`: the growth is 87.6% (inactive).

Consider `CCOC(=O)c1ccc2c(c1)c1c(C)c3cccnc3c(C)c1n2C`, for which the growth was 72.7% (inactive).

Turning to `COc1ccc(-c2nc(SCCC(C)C)nc(Nc3ccc(F)c(Cl)c3)c2C#N)cc1`, the growth was 88.7% (inactive).

`N[C@@H]1CCN(C(=O)c2cc3cc(Cl)c(F)c(F)c3[nH]2)C1`: the growth is 84.4% (inactive).

Turning to `CC(C)(C)c1[nH]nc2c1C(c1cc3ccccc3[nH]c1=O)Nc1cc(C(=O)Nc3ccc(Cl)cc3)ccc1N2` (stereo not drawn), the growth was 83.6% (inactive).

Regarding `Cc1ccc(S(=O)(=O)NCCNc2nccc(-c3c(-c4cccc(N)c4)nc4sccn34)n2)cc1`, the growth is 105% (inactive).

Take `CN(C)c1ncnc2c1ccn2C1OC(CO)C(O)C1O` (stereo not drawn): the growth is 50.8% (inactive).

Consider `C/C(=C\c1ccc(OCC(=O)O)c(Cl)c1Cl)[N+](=O)[O-]`, for which the growth is 100% (inactive).

`COc1ccc(/C=C/c2c(C(C)=O)c(C)nc3ccccc23)cc1`: the growth is 79.2% (inactive).

Consider `COc1ccc(Nc2nn3c(C)cc(C)nc3c2C(=O)Nc2ccc(C)cc2)c(OC)c1`, for which the growth was 85.8% (inactive).

On to `Cc1[nH]c2ccc(F)cc2c1CCNC(=O)C1CCN(C(=O)c2ccccc2)C1` (stereo not drawn), for which the growth was 93.3% [25 µM] (inactive).

Take `N#Cc1c(Nc2ccccc2)nc2n(c1=O)-c1ccccc1Sc1ccccc1-2`: the growth was 98.8% (inactive).

Take `C=C1CC2(OC1=O)C(=O)N(CCCN1C(=O)C3(CC(=C)C(=O)O3)c3ccccc31)c1ccccc12` (stereo not drawn): the growth was 98.2% (inactive).

For the compound `C=C(C)[C@@H]1CC[C@]2(C(=O)O)CC[C@]3(C)[C@H](CC[C@@H]4[C@@]5(C)C[C@@H](CC#Cc6ccc(C(F)(F)F)cc6)[C@H](O)C(C)(C)[C@@H]5CC[C@]43C)[C@@H]12`, the growth was 10% (inactive).

`CCCCCCCCC(C)OC(=O)c1nn(C(C)=O)c2ccccc12` (stereo not drawn): the growth is 97.7% (inactive).

For `Oc1ccc2cc(Br)ccc2c1-c1c(O)ccc2cc(Br)ccc12`, the growth is 72.2% (inactive).

With `COc1ccc(-c2cn(-c3cccc(C(=O)/C=C/c4cc(OC)c(OC)c(OC)c4)c3)c(=O)[nH]2)cc1OC`, the growth is 93% (inactive).

In the case of `N/C(=N\C(N)=N\c1nc2ccccc2s1)c1cccc(Br)c1`, the growth was -0.459% (active).

As for `c1cc2[nH]ncc2cc1-c1nc2ccc3[nH]ncc3c2c2c1CCC2`, the growth is 47.6% (inactive).

In the case of `O=C(Nc1ccc(Cl)c(Cl)c1)NS(=O)(=O)c1cnccc1Oc1ccc(F)cc1`, the growth is 80.6% (inactive).

Regarding `Cc1ccc(C(=O)NCCCNc2nccc(-n3ccc4cccnc43)n2)cc1`, the growth was 104% (inactive).

`CC(C)(C)n1cc(-c2ccnc(NCCCNS(=O)(=O)c3ccccc3)c2)c(-c2cccc(O)c2)n1`: the growth was 66.1% (inactive).

`COc1ccc(C(=O)c2cc(OC)c(OC)c(OC)c2OC)cc1O`: the growth is 42% (inactive).

With `C=C1C(=O)O[C@@H]2[C@@H]3O[C@@](C)(CC/C=C(\C)CCC[C@@H]2C)[C@H](O)C[C@@H]13`, the growth is 81.2% (inactive).
